Sampled rows, rich in hits. Any-hit rate of the full collection: about 12%.
INS promoter inh: inhibitors of insulin promoter-driven GFP, primary screen, imaging, TRM-6 cells (human fetal islet line), eGFP reporter, cell count; reporter expression induced with tamoxifen; inhibition, % at 2 µM; actives 0.9% (n = 130,000); AID 1273, 2008;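 active means inhibition above the mean plus 3 SD, with well images judged a real hit on visual review, cut at about 60% in these data, passing the limit was not always enough; inconclusive means inhibition over the cutoff but images rejected on review; inactive means inhibition not above the cutoff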
WT yeast gro inh: growth inhibition of WT strain, primary screen, mitochondrial fusion inhibitor project, WT and mutant strains, chemical genetic | mitochondrial fusion phenotypic screen | inhibition, % at 10 µM | actives 2.1% (n = 190,000) | AID 1362, 2008; in the data active means inhibition above about 58%; tested in S. cerevisiae
L major viab: Leishmania major promastigote growth inhibition, primary screen. actives 9% (n = 200,000). AID 1063, 2008. inhibition, % at 10 µM. Leishmania major promastigotes, resazurin fluorescence viability; in the data active means inhibition above about 50%;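 further: promastigotes grown with compound for 44 hours at 28 °C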
Ins promoter up: insulin promoter activators in MIN6 cells, imaging, high-content screening, mouse beta cells; MIN6 insulin promoter-GFP reporter; active compounds read high; z-score at 5 µM; actives 0.3% (n = 190,000);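 active means z-score above 3 at 5 µM with at least 500 cells counted in the well; inconclusive means wells under 500 cells, flagged as cytotoxic or low count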
ROMK primary: ROMK potassium channel modulators, primary screen, cell-based, thallium flux, MLSMR library; ATP-sensitive inward rectifier potassium channel 1 (Homo sapiens), P48048; Tet-inducible ROMK, thallium flux fluorescence; actives lie on both sides; B-score at 10 µM; actives 2% (n = 130,000);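 active means signal ratio slope over the read window, or its plate-corrected B-score, at least 3 SD from the plate mean, either direction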;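 further: B-score of the F/F0 ratio slope over 7 to 12 s after thallium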
Target sequence (P48048 whole entry, looked up): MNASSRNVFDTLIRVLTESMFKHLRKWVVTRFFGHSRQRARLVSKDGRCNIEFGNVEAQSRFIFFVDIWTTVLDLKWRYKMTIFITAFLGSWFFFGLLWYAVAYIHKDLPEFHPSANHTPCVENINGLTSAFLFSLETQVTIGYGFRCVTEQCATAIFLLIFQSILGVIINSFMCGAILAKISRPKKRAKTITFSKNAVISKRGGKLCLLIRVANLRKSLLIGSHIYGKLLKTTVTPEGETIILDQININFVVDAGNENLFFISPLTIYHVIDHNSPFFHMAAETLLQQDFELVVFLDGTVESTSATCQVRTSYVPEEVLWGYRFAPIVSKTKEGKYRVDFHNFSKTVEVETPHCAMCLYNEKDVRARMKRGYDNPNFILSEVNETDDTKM
KCC2 mod: KCC2 cotransporter modulators, thallium flux, primary screen, cell-based, HEK293 KCC2, FluoZin-2 fluorescence, MLSMR; Solute carrier family 12 member 5 (Homo sapiens), Q9H2X9; KCC2 cells, thallium flux FluoZin-2 fluorescence; B-score of Tl+ flux slope (higher = more flux/activation; lower = inhibition) at 10 µM; actives 2.2% (n = 190,000); AID 1456, 2008;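 active means thallium flux slope and its plate-corrected score both differing from the plate sample mean at a set confidence after two filtering rounds, in either direction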;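 further: slope of fluorescence scaled to starting intensity during 10 to 20 s after thallium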
* = called active by the depositor; i = inactive; ? = inconclusive; nt = no result given.

SMILES	INS promoter inh	WT yeast gro inh	L major viab	Ins promoter up	ROMK primary	KCC2 mod
COC(=O)c1cc(NS(=O)(=O)c2ccc(NCc3cccnc3)c(N)c2)cc(C(=O)OC)c1	56	-5	-3	-0.53	nt	1.3
O=C(c1ccc(CNS(=O)(=O)c2ccccc2)cc1)N1CCN(Cc2ccccc2)CC1	12	15	72*	-0.14	-0.85	nt
Cc1ccc(S(=O)(=O)n2cnc3cc([N+](=O)[O-])ccc32)cc1C	3	2	-3	-0.28	nt	-0.31
O=C(NCC1CCCCC1)C1CCCN(C(=O)NC2CCCCC2)C1 (centres undefined)	nt	-15	2	-0.3	0.17	1
O=C(Nc1ccc(Cl)c(Cl)c1)N1CCC(N2CCCCC2)CC1	-21	0	91*	0.27	-1.2	0.047
O=C(NC1CC1)C1CCN(C2CCN(C(=O)/C=C/c3cccc(F)c3F)CC2)CC1	nt	-7	82*	0.82	0.18	0.27
CCOC(=O)c1sc2nc(NC(=O)C(C)(C)C)sc2c1C	nt	10	65*	-1.4	nt	-0.39
CCC(C)(C)NC(=O)CCn1c(-c2ccccc2)cc(C(C)=O)c1C	-79	2	4	0.22	-0.26	1.4
CC(=O)[C@@H]1[C@@H](C(=O)c2ccccc2)[C@]2(C(=O)Nc3ccccc32)[C@H]2C=Cc3cc(F)ccc3N12	-13	17	2	-0.04	-1.7	-0.86
CCOC(=O)C(NCCc1ccccc1)(NC(=O)CC)C(F)(F)F (centres undefined)	nt	-11	-6	-0.36	0.009	-0.0097
COc1cc(OC)c(-c2nnc(-c3ccc(OC)c(OC)c3OC)o2)cc1OC	5	23	56*	-1.5	0.83	-0.14
COc1ccc(O)c(/C=N/NC(=S)Nc2cccc(S(=O)(=O)N(C)C)c2)c1	30	5	99*	-0.26	-0.0026	-0.055
Clc1ccc(CN2CCCCCCC2)cc1	nt	26	2	-0.09	nt	1
CC(=O)Nc1cc(C(=O)NCc2ccco2)ccc1Sc1ccc(Cl)cc1	-4	5	92*	-0.29	-0.36	0.34
COC(=O)CSc1ccc2nnc(CCNS(=O)(=O)c3ccccc3)n2n1	nt	-2	-4	-0.01	1	-0.68
O=C(Nc1ccc(Cl)c([N+](=O)[O-])c1)C(Sc1ccccc1)c1ccccc1 (centres undefined)	42	80*	35	0.21	-0.091	-0.03
COc1ccc(/C=C(/C(=O)Nc2ccccc2C(=O)N2CCCC2)c2ccccc2)cc1	-6	27	20	-0.62	-0.62	-0.97
CCO[C@H]1OC(C(=O)N2CCN(C)CC2)=C[C@@H](C(C)(C)C)[C@@H]1CCCO	nt	1	0	1.2	nt	1.1
CCOC(=O)N1CCN(CC(O)COCc2ccc(Cl)cc2)CC1 (centres undefined)	i	-9	93*	0.56	nt	1.1
Cc1cc(Nc2ccccc2Cl)n2nnnc2n1	23	-7	87*	0.53	-0.31	-0.037
Cc1cc(CC(C)C)n(-c2nc3ccccc3c(=O)n2OCC(N)=O)n1	0	16	1	2.8	nt	1.3
CCn1c(-c2csc(-c3ccc(Cl)cc3)n2)n[nH]c1=S	-110	-8	-11	0.96	1.7	1.2
COc1ccc(C2CC(C)(c3ccc(OC)cc3OC)Nc3ccccc3N2)c(OC)c1 (centres undefined)	-64	72*	62*	-0.64	nt	-0.014
Cc1ccc(NS(=O)(=O)c2ccc(Br)cc2)nc1	nt	-7	-2	0.08	1.3	-0.032
O=C(CN1CCCCC1)Nc1cccc(Cl)c1	nt	7	13	-0.26	1.4	nt
SMILES	INS promoter inh	WT yeast gro inh	L major viab	Ins promoter up	ROMK primary	KCC2 mod
COc1ccc2c(c1)Cc1sc(NC(C)=O)nc1-2	44	-16	1	-0.01	0.005	-0.72
COc1ccc(-c2c(C)oc3c(CN4CCOCC4)c(O)ccc3c2=O)cc1	nt	nt	nt	-0.05	nt	-0.82
CCCN(CCC)CCCNC(=S)Nc1ccc2nc(N3CCN(C)CC3)cc(C)c2c1	nt	-15	65*	-0.34	0.039	1.4
COc1cccc(C2C(C#N)=C(N)OC3=C2C(=O)CC(c2ccco2)C3)c1OCc1ccc(F)cc1 (centres undefined)	-31	32	76*	1.4	0.6	nt
COC(=O)C1=CN(C2CC2)C=C(C(=O)OC)C1c1ccc(C(F)(F)F)cc1	32	11	88*	-0.2	-0.24	nt
CCOc1cc(/C=C/C(=O)c2ccc(C)cc2)ccc1OCC(=O)N(C)C	27	-25	100*	-0.51	0.52	0.3
Cc1ccc(S(=O)(=O)CNC(=S)c2cccc(Cl)c2)cc1	-2	69*	-5	0.15	nt	0.61
COc1ccc(N2CCN(C(=O)Nc3cccc(C(F)(F)F)c3)CC2)cc1	-55	6	3	nt	-0.74	-0.64
CCN(CC)S(=O)(=O)c1cc(NC(=O)COC(=O)c2ccc(NC(=O)CC#N)cc2)ccc1C	-20	7	-11	0.51	0.87	-1.3
COc1ccccc1N1CCN(C(=O)C2CCC(Cn3c(=S)[nH]c4ccccc4c3=O)CC2)CC1 (centres undefined)	nt	-18	64*	-1.4	1.5	0.23
CCOc1cc(C(=O)OCc2ccc(C(=O)OC)o2)cc(Br)c1OC	29	39	-2	0.07	0.13	nt
Cc1sc(NC(=O)c2ccco2)c(C(c2ccc(F)cc2)N2CCN(C)CC2)c1C (centres undefined)	nt	95*	51*	-0.43	-1.4	0.27
O=C(OCc1ccc2c(c1)OCO2)c1cccc(S(=O)(=O)N2CCCCC2)c1	-38	22	55*	0.21	-1	-0.0064
C=C(C)CNC(=S)N/N=C(\C)c1ccc(OC)cc1	nt	41	11	0.24	nt	3.4
CCOc1ccc(Nc2nc(N3CCCCC3)nc(N3CCCCC3)n2)cc1	48	61*	59*	-0.33	0.24	0.73
S=C(NCCc1ccccc1)Nc1ccc(Nc2ccccc2)cc1	nt	82*	12	-0.19	-0.24	-0.55
CC(=O)Nc1ccc(-c2cn3ccsc3n2)cc1	-31	-8	1	-0.71	nt	0.44
O=S(=O)(c1ccc2c(c1)OCCO2)N1CCN(c2ncnc3sccc23)CC1	nt	-4	60*	nt	0.043	-0.13
COc1ccc(-c2cc(=O)oc3cc(OCC(=O)c4cccc([N+](=O)[O-])c4)ccc23)cc1	11	-4	2	-0.04	nt	1.5
Cc1ccc(N(CC(=O)Nc2ccc(S(=O)(=O)N3CCOCC3)cc2)S(C)(=O)=O)cc1C	nt	-3	7	-0.06	nt	nt
NC(=O)/C(=C\c1ccncc1)c1cccc2ccccc12	nt	nt	nt	0.81	nt	nt
COc1ccc(CNCc2ccco2)cc1OCc1ccccc1	21	-5	100*	0.79	nt	nt
CN(C)c1ccc(CNC23CC4CC(CC(C4)C2)C3)cc1	nt	nt	87*	nt	-0.59	nt
CCn1cc(C(=O)N2CCN(c3ccc(C(C)=O)cc3)CC2)c2cc(OC)c(OC)cc2c1=O	nt	7	5	-0.68	1	-0.62
O=C(O)C1Cc2[nH]cnc2C(c2ccc(F)cc2)N1 (centres undefined)	nt	-7	1	0.44	-0.027	0.94

From PubChem
